Experiment [1] in a line: NCI Yeast Anticancer Drug Screen. Data for the rad50 strain (AID 155).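 Also: 0% = growth of vehicle-only cultures of the same strain.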 To be noted: S. cerevisiae rad50 strain growth inhibition, stronger effect = higher value. An outline of the steps:
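Vehicle-treated cultures provide the reference for the growth inhibition reported for compound-exposed, repair-deficient yeast.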

The nature of experiment [2]: NCI Yeast Anticancer Drug Screen. Data for the mec2-1 strain (AID 157). The settings on record: S. cerevisiae mec2-1 strain, stronger effect = higher value. The method, boiled down: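 Using mec2-1 yeast: add compound, measure growth, express inhibition versus vehicle-treated cultures.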
Experiment [3] can be described thus: NCI Yeast Anticancer Drug Screen. Data for the sgs1 mgt1 strain (AID 161).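 Also: 0% = growth of cultures given vehicle only.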 The settings on record: S. cerevisiae sgs1 mgt1 strain, stronger effect = higher value. An outline of the steps: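 Percent growth inhibition was derived by comparing compound-exposed mutant yeast with vehicle-exposed cultures. The strain carries alterations in DNA damage repair.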
Experiment [4] can be described thus: NCI Yeast Anticancer Drug Screen. Data for the cln2 rad14 strain (AID 165).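 Also: 0% = growth equal to vehicle treated cultures.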 To be noted: S. cerevisiae cln2 rad14 strain, stronger effect = higher value. An outline of the steps: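 Yeast strain cln2 rad14, bearing defects in cell cycle control and DNA repair, serves as the test system; values reflect growth inhibition compared with vehicle.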
The nature of experiment [5]: NCI Yeast Anticancer Drug Screen. Data for the bub3 strain (AID 167). To be noted: S. cerevisiae bub3 mutant strain, stronger effect = higher value. The method, boiled down: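 Mutant yeast screening strain plus compound; vehicle-treated cultures serve as the 0% inhibition reference.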
Experiment [6] is described as follows: NCI Yeast Anticancer Drug Screen. Data for the mlh1 rad18 strain (AID 175). To be noted: S. cerevisiae mlh1 rad18 strain growth inhibition, stronger effect = higher value. The method, boiled down:
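Steps: expose repair-defective yeast to compound; measure growth; express inhibition against vehicle-treated controls.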

[7] abbreviates: at 5.0 µM (retest, dose inferred, filed as 0.5).
The mark [8] stands for this setting: at 50.0 µM (retest, dose inferred, filed as 5.0).

The panel holds about 79,000 compounds, 15% with a hit somewhere; the sample as a whole holds those more often. Values without a mark were called inactive. The source made the active and inactive calls. Rule as the data show it: active = growth inhibition above about 70%; inactive = the rest.

Consider `CN1CCN(CCCCN2c3ccccc3Sc3ccc(C(=O)c4ccccc4)cc32)CC1`, for which the growth inhibition in experiment [1] (setting [7]) is 25%; in experiment [1] (setting [8]), 27%; in experiment [1] (at 50.0 µM), 75.6% (active); in experiment [2] (setting [7]), 26%; in experiment [2] (setting [8]) it was 34%; in experiment [2] (at 50.0 µM) it was 22.8%. For the same molecule, the growth inhibition in experiment [3] (setting [7]) was 27%; in experiment [3] (setting [8]), 2%; in experiment [3] (at 50.0 µM), 87.2% (active); in experiment [4] (setting [7]), 30%; in experiment [4] (setting [8]) it was 18%; in experiment [4] (at 50.0 µM), -9.8%. Further, the growth inhibition in experiment [5] (setting [7]) is 36%; in experiment [5] (setting [8]), 25%; in experiment [5] (at 50.0 µM), 22%; in experiment [6] (setting [7]) it was 32%; in experiment [6] (setting [8]), 37%; in experiment [6] (at 50.0 µM), 60.2%.

Take `COc1cc2c(c(OC)c1OC)-c1ccc(SC)c(=O)cc1[C@@H](NC(=O)Oc1ccccc1)CC2`: the growth inhibition in experiment [1] (setting [7]) is 73% (active); in experiment [1] (setting [8]), 31%; in experiment [1] (at 50.0 µM) it was 54%; in experiment [2] (setting [7]) it was 24%; in experiment [2] (setting [8]), 29%; in experiment [2] (at 50.0 µM), -0.55%. The growth inhibition in experiment [3] (setting [7]) is -9%; in experiment [3] (setting [8]) it was 9%; in experiment [3] (at 50.0 µM) it was -2.45%; in experiment [4] (setting [7]), -12%; in experiment [4] (setting [8]), 13%; in experiment [4] (at 50.0 µM), 1.65%. The growth inhibition was -8% in experiment [5] (setting [7]); 8% in experiment [5] (setting [8]); 0.9% in experiment [5] (at 50.0 µM); 20% in experiment [6] (setting [7]); 43% in experiment [6] (setting [8]); 12.6% in experiment [6] (at 50.0 µM).

In the case of `CCCCCCCC/C=C\CCCCCCCC(=O)NCCN(C)C`, the growth inhibition in experiment [1] (setting [7]) is -1%; in experiment [1] (setting [8]), 99% (active); in experiment [1] (at 50.0 µM), 99.3% (active); in experiment [2] (setting [7]), 5%; in experiment [2] (setting [8]), 100% (active); in experiment [2] (at 50.0 µM), 99.4% (active). The growth inhibition in experiment [3] (setting [7]) is 33%; in experiment [3] (setting [8]) it was 99% (active); in experiment [3] (at 50.0 µM) it was 99.5% (active); in experiment [4] (setting [7]), 2%; in experiment [4] (setting [8]) it was 99% (active); in experiment [4] (at 50.0 µM) it was 68.2%. Also, the growth inhibition in experiment [5] (setting [7]) was 2%; in experiment [5] (setting [8]) it was 99% (active); in experiment [5] (at 50.0 µM) it was 97.2% (active); in experiment [6] (setting [7]), 22%; in experiment [6] (setting [8]), 99% (active); in experiment [6] (at 50.0 µM) it was 99.5% (active).

For `Cc1ccc(NC(=O)Oc2ccc(OC(=O)Cc3ccccc3)cc2)cc1NC(=O)Oc1ccc(OC(=O)Cc2ccccc2)cc1`, the growth inhibition was 10% in experiment [1] (setting [7]); 97% (active) in experiment [1] (setting [8]); 99.2% (active) in experiment [1] (at 50.0 µM); 43% in experiment [2] (setting [7]); 94% (active) in experiment [2] (setting [8]); 99.4% (active) in experiment [2] (at 50.0 µM). For the same molecule, the growth inhibition was 2% in experiment [3] (setting [7]); 89% (active) in experiment [3] (setting [8]); 99.2% (active) in experiment [3] (at 50.0 µM); 10% in experiment [4] (setting [7]); 93% (active) in experiment [4] (setting [8]); 98.2% (active) in experiment [4] (at 50.0 µM). The growth inhibition in experiment [5] (setting [7]) is 15%; in experiment [5] (setting [8]) it was 98% (active); in experiment [5] (at 50.0 µM), 99% (active); in experiment [6] (setting [7]), 2%; in experiment [6] (setting [8]), 98% (active); in experiment [6] (at 50.0 µM) it was 99.1% (active).

For `CCOc1c(N=Nc2ccc(Cl)cc2)c(-c2ccccc2)nn1C(=S)S`, the growth inhibition in experiment [1] (setting [7]) was 4%; in experiment [1] (setting [8]), 91% (active); in experiment [1] (at 50.0 µM) it was 95.3% (active); in experiment [2] (setting [7]), 2%; in experiment [2] (setting [8]), 89% (active); in experiment [2] (at 50.0 µM), 95.6% (active). Moreover, the growth inhibition in experiment [3] (setting [7]) is 8%; in experiment [3] (setting [8]), 92% (active); in experiment [3] (at 50.0 µM) it was 92% (active); in experiment [4] (setting [7]), 5%; in experiment [4] (setting [8]) it was 92% (active); in experiment [4] (at 50.0 µM), 91.5% (active). In addition, the growth inhibition in experiment [5] (setting [7]) was 0%; in experiment [5] (setting [8]) it was 94% (active); in experiment [5] (at 50.0 µM) it was 92.8% (active); in experiment [6] (setting [7]), 2%; in experiment [6] (setting [8]) it was 91% (active); in experiment [6] (at 50.0 µM) it was 94.4% (active).

Turning to `Cc1cc(Br)c(P(=O)(O)O)cc1[N+](=O)[O-]`, the growth inhibition in experiment [1] (setting [7]) is -3%; in experiment [1] (setting [8]), -10%; in experiment [1] (at 50.0 µM) it was 74.1% (active); in experiment [2] (setting [7]), -7%; in experiment [2] (setting [8]), -3%; in experiment [2] (at 50.0 µM) it was 42.7%. For the same molecule, the growth inhibition in experiment [3] (setting [7]) is -3%; in experiment [3] (setting [8]) it was -14%; in experiment [3] (at 50.0 µM) it was 72% (active); in experiment [4] (setting [7]), 0%; in experiment [4] (setting [8]) it was -5%; in experiment [4] (at 50.0 µM), -2.55%. Moreover, the growth inhibition in experiment [5] (setting [7]) was 3%; in experiment [5] (setting [8]), 6%; in experiment [5] (at 50.0 µM), 4.4%; in experiment [6] (setting [7]), 3%; in experiment [6] (setting [8]) it was -4%; in experiment [6] (at 50.0 µM), 64%.

Regarding `O=C1CCCCC1Sc1ccc(Cl)cc1` (stereo unspecified), the growth inhibition in experiment [1] (setting [7]) is 1%; in experiment [1] (setting [8]), 94% (active); in experiment [1] (at 50.0 µM) it was 91.2% (active); in experiment [2] (setting [7]), 2%; in experiment [2] (setting [8]), 95% (active); in experiment [2] (at 50.0 µM), 91.1% (active). The growth inhibition in experiment [3] (setting [7]) was 2%; in experiment [3] (setting [8]), 87% (active); in experiment [3] (at 50.0 µM), 96.3% (active); in experiment [4] (setting [7]), -4%; in experiment [4] (setting [8]), 76% (active); in experiment [4] (at 50.0 µM), 76.1% (active). Further, the growth inhibition in experiment [5] (setting [7]) was 3%; in experiment [5] (setting [8]), 96% (active); in experiment [5] (at 50.0 µM), 85.2% (active); in experiment [6] (setting [7]), 2%; in experiment [6] (setting [8]) it was 94% (active); in experiment [6] (at 50.0 µM), 87.5% (active).

Values taken from PubChem BioAssay (NCI).
